In the supplement of paper PMC12494721:
Where a name gives a salt, the structure may show the parent alone.

Tests used:
Settings in all cases: 20 µM; incubation time: 27 h, anaerobic, 37 °C;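 for the amine columns active = adjusted P below 0.05 in both replicates with a change the same way and a mean fold change under 0.8 or over 1.25; inactive = the rest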
[1] = test system: Clostridium sporogenes DSM 1664; test: growth (OD595) fold change vs plate DMSO controls (fold change (ratio)); higher = more growth
How it was run: (§1)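 The 96-well mGAM cultures had been kept anaerobic for 27 h at 37 °C before being shaken and read at 595 nm. Blank subtraction, compound background correction with 20 µM compound solutions in water, and a calibration factor of 5 turned the readings into OD. Growth is given as the fold change versus the median of plate DMSO controls. Fold changes above 1.5 were set to NA, and the values are means of 2 biological replicates.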

[2] = test system: Escherichia coli IAI1; test: as above
How it was run: as §1

[3] = test system: Klebsiella aerogenes DSM 30053; test: as above
How it was run: as §1

[4] = test system: Ruminococcus gnavus DSM 108212; test: as above
How it was run: as §1

[5] = test system: Klebsiella aerogenes DSM 30053; test: fold change of Histamine concentration vs plate DMSO controls (fold change (ratio)); higher = more amine produced, active = hit call of the paper (significant change in both replicates, either direction)
How it was run: (§2)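 In 80 µL wells, cultures of four gut bacterial strains in mGAM started at OD 0.1 before a 1:1 dilution and grew anaerobically at 37 °C for 27 h. Compounds were added to 20 µM final, except sweeteners at 50 µM final. After extraction of whole cultures with cold acetonitrile/methanol plus 0.1% formic acid and centrifugation, amines were measured by LC–triple-quadrupole MS in dynamic MRM mode against external calibration curves, with within-batch drift correction. Values give fold change over DMSO controls on the same plate, averaged across 2 biological replicates.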

[6] = test system: Clostridium sporogenes DSM 1664; test: fold change of Tryptamine concentration vs plate DMSO controls (fold change (ratio)); higher = more amine produced, active = hit call of the paper (significant change in both replicates, either direction)
How it was run: as §2

[7] = test system: Ruminococcus gnavus DSM 108212; test: as above
How it was run: as §2

[8] = test system: Escherichia coli IAI1; test: fold change of Putrescine concentration vs plate DMSO controls (fold change (ratio)); higher = more amine produced, active = hit call of the paper (significant change in both replicates, either direction)
How it was run: as §2

[9] = test system: Klebsiella aerogenes DSM 30053; test: as above
How it was run: as §2

[10] = test system: Escherichia coli IAI1; test: fold change of Cadaverine concentration vs plate DMSO controls (fold change (ratio)); higher = more amine produced, active = hit call of the paper (significant change in both replicates, either direction)
How it was run: as §2

[11] = test system: Klebsiella aerogenes DSM 30053; test: as above
How it was run: as §2

[12] = test system: Ruminococcus gnavus DSM 108212; test: fold change of 2-Phenylethylamine concentration vs plate DMSO controls (fold change (ratio)); higher = more amine produced, active = hit call of the paper (significant change in both replicates, either direction)
How it was run: as §2

SMILES	growth [1]	growth [2]	growth [3]	growth [4]	fold change of Histamine concentration [5]	fold change of Tryptamine concentration [6]	fold change of Tryptamine concentration [7]	fold change of Putrescine concentration [8]	fold change of Putrescine concentration [9]	fold change of Cadaverine concentration [10]	fold change of Cadaverine concentration [11]	fold change of 2-Phenylethylamine concentration [12]
CC[C@H](C)[C@H]1O[C@]2(C=C[C@@H]1C)C[C@@H]1C[C@@H](C/C=C(\C)[C@@H](O[C@H]3C[C@H](OC)[C@@H](O[C@H]4C[C@H](OC)[C@@H](O)[C@H](C)O4)[C@H](C)O3)[C@@H](C)/C=C/C=C3\CO[C@@H]4[C@H](O)C(C)=C[C@@H](C(=O)O1)[C@]34O)O2.CO[C@H]1C[C@H](O[C@H]2[C@H](C)O[C@@H](O[C@@H]3/C(C)=C/C[C@@H]4C[C@@H](C[C@]5(C=C[C@H](C)[C@@H](C(C)C)O5)O4)OC(=O)[C@@H]4C=C(C)[C@@H](O)[C@H]5OC/C(=C\C=C\[C@@H]3C)[C@]54O)C[C@@H]2OC)O[C@@H](C)[C@@H]1O	1.09	1.01	1.05	1.05	0.985 (inactive)	0.855 (inactive)	0.906 (inactive)	0.989 (inactive)	0.99 (inactive)	0.968 (inactive)	0.996 (inactive)	0.885 (inactive)
O=c1[nH]c2ccccc2n1CCCN1CCC(n2c(=O)[nH]c3cc(Cl)ccc32)CC1 [Domperidone]	0.989	0.963	1.08	0.669	0.906 (inactive)	1.03 (inactive)	0.984 (inactive)	1.01 (inactive)	0.951 (inactive)	1.03 (inactive)	1 (inactive)	1.03 (inactive)
C[C@]12C/C(=C/O)C(=O)C[C@@H]1CC[C@@H]1[C@@H]2CC[C@@]2(C)[C@H]1CC[C@]2(C)O [Oxymetholone]	1.21	1.01	1	1.16	0.984 (inactive)	0.861 (inactive)	0.223 (active)	1.02 (inactive)	1.02 (inactive)	1 (inactive)	1.01 (inactive)	0.271 (active)
Oc1ccccc1-c1ccccc1	1	1.12	0.949	1.21	0.959 (inactive)	0.993 (inactive)	0.973 (inactive)	0.955 (inactive)	0.993 (inactive)	1.01 (inactive)	0.998 (inactive)	0.965 (inactive)
CC[C@H](C)C1O[C@]2(C=C[C@@H]1C)C[C@@H]1C[C@@H](C/C=C(\C)[C@@H](O[C@H]3C[C@H](OC)[C@@H](O[C@H]4C[C@H](OC)[C@H](NC)[C@H](C)O4)[C@H](C)O3)[C@@H](C)/C=C/C=C3\CO[C@@H]4[C@H](O)C(C)=C[C@@H](C(=O)O1)[C@]34O)O2 (stereo not given in full)	0.931	1.08	1.05	–	0.888 (inactive)	0.823 (inactive)	0.581 (active)	1.05 (inactive)	0.995 (inactive)	1.02 (inactive)	0.995 (inactive)	0.654 (inactive)
OC(Cn1cncn1)(c1ccc(F)cc1)c1ccccc1F (stereo not given)	1.15	1.06	1.01	0.99	1.01 (inactive)	0.985 (inactive)	0.984 (inactive)	1.03 (inactive)	1.02 (inactive)	1.03 (inactive)	0.992 (inactive)	0.948 (inactive)
Cc1cccc(C)c1NC(=O)CN1CCCC1=O [Nefiracetam]	1.01	0.985	1.02	1.06	0.973 (inactive)	1.04 (inactive)	1.01 (inactive)	0.988 (inactive)	1.01 (inactive)	1.01 (inactive)	1 (inactive)	1.01 (inactive)
C[N+]1([O-])[C@@H]2C[C@@H](OC(=O)[C@H](CO)c3ccccc3)C[C@H]1[C@@H]1O[C@@H]12 (stereo not given in full) [Scopolamin-N-oxide hydrobromide]	1.05	1.03	1.01	0.938	0.988 (inactive)	1.01 (inactive)	1.13 (inactive)	1 (inactive)	0.931 (inactive)	0.991 (inactive)	1.01 (inactive)	1.13 (inactive)
O=C1CC[C@@]2(O)[C@H]3Cc4ccc(O)c5c4[C@@]2(CCN3CC2CC2)[C@H]1O5 [Naltrexone hydrochloride dihydrate]	–	0.661	0.69	0.579	1.03 (inactive)	–	0.934 (inactive)	1.02 (inactive)	1.01 (inactive)	0.995 (inactive)	0.992 (inactive)	0.896 (inactive)
CS(=O)(=O)NC(=O)c1cc(Oc2ccc(C(F)(F)F)cc2Cl)ccc1[N+](=O)[O-]	0.96	0.996	1.08	1	0.93 (inactive)	0.985 (inactive)	1.02 (inactive)	1.04 (inactive)	1.01 (inactive)	1.01 (inactive)	1.02 (inactive)	0.99 (inactive)
CCCCN(CCCC)SN(C)C(=O)Oc1cccc2c1OC(C)(C)C2	1.06	1.03	1.01	0.993	1.01 (inactive)	0.965 (inactive)	1.01 (inactive)	1.05 (inactive)	1.02 (inactive)	1.03 (inactive)	0.998 (inactive)	0.987 (inactive)
c1cc2ccc3cccc4ccc(c1)c2c34 [Pyrene]	1.01	0.96	0.997	0.936	0.993 (inactive)	0.953 (inactive)	1.03 (inactive)	1.01 (inactive)	1.05 (inactive)	0.969 (inactive)	1.03 (inactive)	1 (inactive)
C[N+]1(C)CCCC(OC(=O)C(O)(c2ccccc2)c2ccccc2)C1 (stereo not given) [Mepenzolate bromide]	0.917	0.957	1.02	0.882	0.962 (inactive)	1 (inactive)	1.03 (inactive)	0.871 (inactive)	1.02 (inactive)	1.03 (inactive)	1.01 (inactive)	1.02 (inactive)
S=C(NC1CCCCC1)N1CCC(c2cnc[nH]2)CC1 [Thioperamide maleate]	0.957	1.03	1.02	1.03	1.07 (inactive)	1.05 (inactive)	1.02 (inactive)	0.98 (inactive)	1.02 (inactive)	0.951 (inactive)	0.987 (inactive)	1.01 (inactive)
CCNCC(O)c1cccc(O)c1 (stereo not given) [Etilefrine hydrochloride]	0.977	0.971	0.996	0.981	1.05 (inactive)	1.03 (inactive)	0.959 (inactive)	0.997 (inactive)	1.01 (inactive)	0.991 (inactive)	0.987 (inactive)	0.949 (inactive)
COc1ccc2c(c1)[C@]13CCCC[C@@H]1[C@H](C2)N(C)CC3 [Dextromethorphan hydrobromide monohydrate]	1.05	0.975	1.05	0.761	0.977 (inactive)	0.991 (inactive)	0.998 (inactive)	0.962 (inactive)	0.999 (inactive)	1.01 (inactive)	1.02 (inactive)	1.04 (inactive)
CN1[C@@H]2CC[C@H]1C[C@@H](OC(=O)C(CO)c1ccccc1)C2 (stereo not given in full) [Atropine sulfate monohydrate]	–	0.98	–	0.986	1.03 (inactive)	–	1.01 (inactive)	0.982 (inactive)	1.02 (inactive)	0.957 (inactive)	1.02 (inactive)	1.01 (inactive)
CN/C(=N/CC1CCOC1)N[N+](=O)[O-] (stereo not given)	1.07	1	1.01	1.03	1.03 (inactive)	0.993 (inactive)	1.01 (inactive)	1.03 (inactive)	1.02 (inactive)	0.992 (inactive)	0.999 (inactive)	0.994 (inactive)
